TDP1 cell CPT: growth inhibition of DT40 Tdp1-/-;hTDP1 cells with camptothecin (screen for TDP1 inhibitors) | 12% of 420,000 active | Potency, µM (highest dose often 46.2 µM), actives largely listed as inhibitors | AID 686979 | chicken DT40 Tdp1-/-;hTDP1 cells + 20 nM CPT, ATP luminescence, 48 h; note: nearly all actives have a fitted effect of over 55% in size
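Chicken DT40 Tdp1-/- cells stably complemented with human TDP1 were seeded at 400 cells/well in medium containing 20 nM camptothecin, exposed to pin-transferred compounds, and grown at 37 °C for at least 48 hr. Viability was read as ATP luminescence.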
TDP1 inh: blocks human tyrosyl-DNA phosphodiesterase 1; Potency, µM (series often up to 130 µM), hits mostly inhibitors; Q9NUW8; recombinant TDP1, AlphaScreen DNA substrate cleavage; 0.28% of 350,000 active; note: nearly all actives have a fitted effect of over 40% in size
Target sequence (Q9NUW8 whole entry, looked up): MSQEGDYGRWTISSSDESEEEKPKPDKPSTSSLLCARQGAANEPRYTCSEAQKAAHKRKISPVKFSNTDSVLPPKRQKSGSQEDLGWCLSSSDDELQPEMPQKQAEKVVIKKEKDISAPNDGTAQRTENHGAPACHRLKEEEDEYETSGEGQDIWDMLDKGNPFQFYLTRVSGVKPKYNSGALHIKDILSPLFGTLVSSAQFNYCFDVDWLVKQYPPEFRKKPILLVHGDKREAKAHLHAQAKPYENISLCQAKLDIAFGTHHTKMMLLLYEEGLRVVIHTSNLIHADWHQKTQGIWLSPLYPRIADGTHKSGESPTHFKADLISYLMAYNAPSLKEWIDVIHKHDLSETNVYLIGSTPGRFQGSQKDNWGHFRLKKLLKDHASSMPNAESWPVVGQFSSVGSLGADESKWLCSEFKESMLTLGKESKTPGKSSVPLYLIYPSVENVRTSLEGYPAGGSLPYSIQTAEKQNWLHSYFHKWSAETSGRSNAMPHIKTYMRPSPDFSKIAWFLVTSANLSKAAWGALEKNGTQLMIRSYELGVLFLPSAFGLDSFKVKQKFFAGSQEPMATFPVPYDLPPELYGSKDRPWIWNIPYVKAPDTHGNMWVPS
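AlphaScreen read-out: signal falls as enzyme removes the 3' tyrosine-FITC from a 5'-biotinylated DNA oligo (15 nM, 5 min, RT). Enzyme was E. coli-made recombinant Tdp1 at 1 nM, exposed to compound for 15 min beforehand; beads 10 ug/ml, 10 min.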
ClpP mod: qHTS Assay for Activators of ClpP | 1.9% of 340,000 active | Potency, µM (series often up to 57.5 µM) | AID 651965, 2013 | purified B. subtilis ClpP, FRET peptide cleavage, 20 min | ATP-dependent Clp protease proteolytic subunit (Bacillus subtilis (strain 168)), P80244; active = well fitted falling curve with a large enough effect; inconclusive = small, poorly fitted or top-dose-only effect; inactive = no such curve, though single readings can be large or run the other way; note: the source files actives as falling curves though it sought activators and does not explain the sign; nearly all actives have a fitted effect of over 65% in size
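ClpP 10 microg/mL final, pH 8 Tris/KCl buffer with BSA, glycerol, Tween-20; compound pinned in; FRET-FV substrate; RT 20 min; Ex320/Em430; ΔFRET vs ADEP 5.8 microM, DMSO, no enzyme.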
DT40 TDP1 no CPT: qHTS for Inhibitors of human tyrosyl-DNA phosphodiesterase 1 (TDP1): qHTS in cells in absence of CPT; Potency, µM (highest dose often 46.2 µM), actives largely listed as inhibitors; DT40 Tdp1-/- hTDP1 cells, no CPT, ATP luminescence, 48 h; 15% of 420,000 active; note: nearly all actives have a fitted effect of over 55% in size
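No-CPT arm: Tdp1-/-;hTDP1 DT40 cells (400/well) plus compounds, incubated ≥48 hr at 37 °C. Readout CellTiter-Glo luminescence.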
Numbers stand for hits; [ ] = remark or other dose. The list is not random: actives were taken first. Their share in the collection is about 17%. Unless noted, calls come from the whole dose curve; as a rule, active = well fitted curve in the direction sought with a large enough effect; inconclusive = small, poorly fitted or top-dose-only effect, or another doubt; inactive = no such curve, though single readings can be large; an effect the other way counts as inactive or inconclusive.

For O=C(Nc1cc([N+](=O)[O-])ccc1F)C1CC1 the results were TDP1 cell CPT inactive, TDP1 inh inactive, ClpP mod inactive and DT40 TDP1 no CPT inactive.
NC(=O)C1CC(=O)N(c2ccc(OCC(=O)Nc3ccc(F)cc3)cc2)C1 (centres undefined) was read as TDP1 cell CPT inactive, TDP1 inh inactive, ClpP mod inactive and DT40 TDP1 no CPT inactive.
`O=c1c(N=Nc2ccc(O)cc2)c(-c2ccccc2)[nH]n1-c1ccc([N+](=O)[O-])cc1` gave TDP1 cell CPT inconclusive, TDP1 inh inactive, ClpP mod inactive and DT40 TDP1 no CPT 16µM.
`O=C1c2ccccc2NC(c2cn[nH]c2-c2ccc(Cl)cc2)N1O` (centres undefined) gave TDP1 cell CPT 16µM, TDP1 inh inactive, ClpP mod inconclusive and DT40 TDP1 no CPT 16µM.
`CCCOc1ccc(/C=N/Nc2ccccc2[N+](=O)[O-])c(O)c1` gave TDP1 cell CPT 10µM, TDP1 inh inactive, ClpP mod inactive and DT40 TDP1 no CPT 12µM.
Screening Cc1ccc(S(=O)(=O)N2CCCC2CNC(=O)c2ccc(F)c(F)c2)cc1 (centres undefined) returned TDP1 cell CPT inconclusive, TDP1 inh inactive, ClpP mod inactive and DT40 TDP1 no CPT 18µM.
`COc1ccc(S(=O)(=O)NC(C)c2ccc3c(c2)OCCO3)cc1` (centres undefined) gave TDP1 cell CPT inactive, ClpP mod inactive and DT40 TDP1 no CPT inactive.
For CC1CCC2(CC1)NC(=O)N(CC(=O)Nc1ccc3c(c1)CCC3)C2=O (centres undefined) the results were TDP1 cell CPT inconclusive, TDP1 inh inactive and DT40 TDP1 no CPT inconclusive.
Screening COc1ccc(NC(=O)c2cc3c(=O)n4ccccc4nc3n2C)c(OC)c1 returned TDP1 cell CPT inactive, TDP1 inh inactive and DT40 TDP1 no CPT inactive.
O=C(CSc1nc2ccccc2c(=O)n1-c1ccccc1)c1c[nH]c2ccccc12 was read as TDP1 cell CPT 6.5µM, TDP1 inh inactive and DT40 TDP1 no CPT 6.5µM.
`Cc1nc2ncccn2c1-c1csc(Nc2ccc(O)cc2)n1` gave TDP1 cell CPT inconclusive, TDP1 inh inactive and DT40 TDP1 no CPT 5.2µM.
`Cc1ccc(C)c(NC(=O)COc2coc(CN3CCc4ccccc4C3)cc2=O)c1` gave TDP1 cell CPT 18.4µM, TDP1 inh inactive and DT40 TDP1 no CPT 16.4µM.
Cc1ccc(C)c(Cn2cnc3c(cnn3C(C)(C)C)c2=O)c1 was read as TDP1 cell CPT inactive, TDP1 inh inactive, ClpP mod inactive and DT40 TDP1 no CPT 18.4µM.
For O=C1C2C3C=CC(C3)C2C(=O)N1/N=C/c1ccc(-c2ccccc2[N+](=O)[O-])o1 (centres undefined) the results were TDP1 cell CPT inconclusive, TDP1 inh inactive, ClpP mod inactive and DT40 TDP1 no CPT inactive.
For CCC(c1nnnn1-c1ccc2c(c1)OCCO2)N1CCN(C)CC1 (centres undefined) the results were TDP1 cell CPT inactive, ClpP mod inactive and DT40 TDP1 no CPT inactive.
Screening Cn1nc(CC(=O)Nc2cccc3ncccc23)c2ccccc2c1=O returned TDP1 cell CPT 13µM, TDP1 inh inactive, ClpP mod inactive and DT40 TDP1 no CPT 21µM.
Screening COC1=CC(=O)C(C2CC(=O)c3c(O)cc(O)cc3O2)=CC1=O (centres undefined) returned TDP1 cell CPT 3.7µM, ClpP mod inactive and DT40 TDP1 no CPT 2.6µM.
COc1cccc(C(=O)NCCS(=O)(=O)N2CCc3ccccc3C2)c1 was read as TDP1 cell CPT inactive, ClpP mod inconclusive and DT40 TDP1 no CPT inactive.
For Cc1ccc2cc(CN(C(=O)c3cccs3)c3ccccc3)c(=O)[nH]c2c1 the results were TDP1 cell CPT inconclusive, TDP1 inh inactive and DT40 TDP1 no CPT inconclusive.
Screening CCCCCOC(=O)CSc1ncnc2sc3c(c12)CCC(C)C3 (centres undefined) returned TDP1 cell CPT inactive, ClpP mod inactive and DT40 TDP1 no CPT inactive.
For COc1ccc(S(=O)(=O)N2CCCC2CNC(=O)C(=O)NCc2ccccc2Cl)cc1 (centres undefined) the results were TDP1 cell CPT inconclusive and DT40 TDP1 no CPT 23µM.
Screening Cc1ccc2onc(CNC(=O)Nc3cc(F)ccc3F)c2c1 returned TDP1 cell CPT inconclusive, ClpP mod inactive and DT40 TDP1 no CPT inconclusive.
Screening O=c1cc(-c2ccccc2)[nH]n1-c1ccc([N+](=O)[O-])cc1 returned TDP1 cell CPT 18µM, TDP1 inh inactive, ClpP mod inactive and DT40 TDP1 no CPT inconclusive.
For COC(=O)c1sc2nc[nH]c(=O)c2c1C the results were TDP1 cell CPT inactive, TDP1 inh inactive, ClpP mod 16µM and DT40 TDP1 no CPT inactive.
CN(C)c1ccc(/C=C/c2cncc3ccccc23)cc1 was read as TDP1 cell CPT inconclusive, ClpP mod inactive and DT40 TDP1 no CPT inconclusive.
`C=CCNC(=S)NNC(=O)CCC(O)CCCCC` (centres undefined) gave TDP1 cell CPT 15µM, TDP1 inh inactive, ClpP mod inactive and DT40 TDP1 no CPT 18µM.
Screening CC(=O)/C=C1\N(C)c2ccc(C)cc2C1(C)C returned TDP1 cell CPT 6.5µM, TDP1 inh inactive and DT40 TDP1 no CPT 5.2µM.
Screening COc1cccc(CC(=O)Nc2sc3c(c2C(N)=O)CCCC3)c1 returned TDP1 cell CPT inactive, TDP1 inh inactive and DT40 TDP1 no CPT inconclusive.
For COC(=O)c1c(NC(=O)c2c(C)noc2C)sc2c1CCCCCC2 the results were TDP1 inh inactive.
O=C(Nc1cccc(F)c1)c1cc(S(=O)(=O)NCCC2=CCCCC2)ccc1F was read as TDP1 cell CPT inconclusive, TDP1 inh inactive, ClpP mod inactive and DT40 TDP1 no CPT inconclusive.
`Cc1nc(N2CCN(C(=O)c3ccco3)CC2)c2oc3ccccc3c2n1` gave TDP1 cell CPT 15µM, TDP1 inh inactive, ClpP mod inactive and DT40 TDP1 no CPT 21µM.
`Nn1c(SCc2ccc(F)cc2)nnc1-c1ccncc1` gave TDP1 cell CPT inactive, TDP1 inh inactive and DT40 TDP1 no CPT inactive.
`Cc1ccc(N2C(=O)/C(=C/c3cccnc3)SC2=S)cc1` gave TDP1 cell CPT inactive, TDP1 inh inactive, ClpP mod inactive and DT40 TDP1 no CPT inactive.
For COC(=O)c1ccccc1NC(=O)CCS(=O)(=O)c1nc(-c2ccc3c(c2)OCO3)cc(C(F)(F)F)n1 the results were TDP1 cell CPT 2.91µM, TDP1 inh inactive, ClpP mod inconclusive and DT40 TDP1 no CPT 3.26µM.
Screening Cc1cc(C)cc(NC(=O)Nc2ccccc2OCc2cc(=O)n3ccccc3n2)c1 returned TDP1 cell CPT inconclusive, TDP1 inh inactive, ClpP mod inactive and DT40 TDP1 no CPT inconclusive.
`CC/C=C\C[C@H](O)/C=C/C=C\C/C=C\C/C=C\CCCC(=O)O` gave TDP1 inh inactive.
Screening Cc1cc(N2CCN(S(=O)(=O)c3ccc(Cl)c(Cl)c3)CC2)c2ccccc2n1 returned TDP1 cell CPT inconclusive, TDP1 inh inactive, ClpP mod inactive and DT40 TDP1 no CPT 16µM.
COc1ccc(N2CCN(c3ccnc4cc(Cl)ccc34)CC2)cc1 was read as TDP1 cell CPT inconclusive, TDP1 inh inactive and DT40 TDP1 no CPT 18µM.
Nc1nc2n(n1)C(c1ccc(F)cc1)CC(c1ccc(F)cc1)N2 (centres undefined) was read as TDP1 cell CPT inactive, TDP1 inh inactive, ClpP mod inactive and DT40 TDP1 no CPT inactive.

Screening results (PubChem BioAssay)
